Measurements: PubChem BioAssay (EPA / NIEHS)
Inconclusive results are not listed. Active and inactive are the calls of the source. Rule for the calls: active = hit-call score of the fitted dose curve at least 0.9, where 1 is the maximum; inconclusive = response in the unintended direction; inactive = score below 0.9.

read-out: alkyl and aryl transferase (GSTA2), GSTA2 (gene 2939); assay: CLD_GSTA2_24hr: CellzDirect (CLD) Gene Expression Assay for alkyl and aryl transferase (GSTA2) at 24 hours (AID 2283693)
Method: CLD_24hr is a cell-based, multiplexed-readout assay that uses hepatocyte, a human liver primary cell, with measurements taken at 24 hours after chemical dosing in a 96-well plate.CLD_GSTA2_24hr is one of 16 assay component(s) measured or calculated from the CLD_24hr assay. It is designed to make measurements of mRNA induction, a form of inducible reporter, as detected with chemiluminescence signals by Quantitative Nuclease Protection Assay (qNPA) technology.Data from the assay component CLD_GSTA2_24hr was analyzed at the endpoint, CLD_GSTA2_24hr, in the positive analysis fitting direction relative to DMSO as the negative control and baseline of activity. Using a type of inducible reporter, gain-of-signal activity can be used to understand changes in the reporter gene as they relate to the gene GSTA2. Furthermore, this assay endpoint can be referred to as a primary readout. To generalize the intended target to other relatable targets, this assay endpoint is annotated to the transferase intended target family, where subfamily is alkyl and aryl transferase.
Human hepatocyte cultures were treated daily for two consecutive days with fresh dosing solutions containing appropriate concentrations of the 320 ToxCast chemicals (chemical identities were blinded to CellzDirect and other ToxCast collaborators), vehicle control (0.2% DMSO), and positive control inducers as summarized in Table 1. Due to the large number of treatment groups and chemicals examined, the ToxCast chemicals were divided into two groups (spanning two independent cultures of hepatocytes from separate donor preparations (Hu778: ToxCast plates 1 and 2; Hu776: ToxCast plates 3 and 4). Each preparation of human hepatocyte cultures was treated with respective vehicle control, medium only control, set of six positive controls/reference chemicals for the five hepatic receptor pathways, and a subset of eight of the ToxCast chemicals (indoxacarb, pyrithiobac-sodium, norflurazon, cyhalofop-butyl, methomyl, thiram, acetochlor, and propiconazole). These replicate data, coupled with internal replicates designed within the blinded ToxCast chemical library, provided additional data to evaluate interindividual differences between hepatocyte preparations and their potential impact on chemical profiles.Cell morphology and integrity were evaluated using phase-contrast microscopy as an indicator of hepatocyte cell health (Tyson & Green, 1987). Cultures for each treatment group (i.e., media, vehicle [0.2% DMSO], positive control inducers [multiple concentrations], and the ToxCast chemicals [multiple concentrations]) were observed and cell morphology was assessed relative to vehicle control cultures at each harvest time point (0, 6, 24, or 48 h). […] Images were evaluated at the conclusion of the study to assess changes in cell integrity and account for the effects of chemical exposure on uncharacteristic changes in concentration-dependent gene expression profiles. The results from these determinations of apparent cytotoxicity were annotated (yes/no) alongside the corresponding qNPA data for reference.At the conclusion of each treatment period, hepatocyte cultures (96-well) were washed with 1 volume of HBSS, lysed by addition of 25 ul ArrayPlate lysis buffer (HTG, Tucson, AZ), and 70 ul/well of Denaturation Oil, denatured by incubation at 95C for 10 min, and frozen at approximately -70C until analysis by nuclease protection assay (qNPA) (Roberts et al., 2007). For qNPA analysis, cell lysates were thawed at 50C for approximately 30 min, qNPA probes were added, and samples were incubated at 95C for 10 min to begin the detection process by denaturing the target RNA, dissociating the duplexes and secondary structure hybridization. At the conclusion of the hybridization period, S1 nuclease reagent was added to each sample to digest all nonprotected nucleotides at 50C for 60-90 min. […]

Row | Structure (SMILES) | outcome
1 | CC(C)[C@H](C(=O)O[C@H](C#N)c1cccc(Oc2ccccc2)c1)c1ccc(Cl)cc1 | inactive
2 | CN(C)[C@@H]1C(=O)C(C(N)=O)=C(O)[C@@]2(O)C(=O)C3=C(O)c4c(O)cccc4[C@@](C)(O)[C@H]3[C@H](O)[C@@H]12 | inactive
3 | CCCCOC(=O)[C@@H](C)Oc1ccc(Oc2ccc(C#N)cc2F)cc1 | inactive
4 | C[N+]1(C)CCCCC1 | inactive
5 | CCc1cnc(C2=NC(C)(C(C)C)C(=O)N2)c(C(=O)O)c1 (stereo not given) | inactive
6 | N#CSCSC#N | inactive
7 | CSc1nnc(C(C)(C)C)c(=O)n1N | inactive
8 | CN(C)C(=O)Nc1cccc(C(F)(F)F)c1 | inactive
9 | C[Si](Cn1cncn1)(c1ccc(F)cc1)c1ccc(F)cc1 | inactive
10 | COP(=O)(OC)OC(Br)C(Cl)(Cl)Br (stereo not given) | inactive
11 | CC1=NNC(=O)N(/N=C/c2cccnc2)C1 | inactive
12 | CCNc1nc(Cl)nc(NC(C)(C)C#N)n1 | inactive
13 | CC(C1CC1)C(O)(Cn1cncn1)c1ccc(Cl)cc1 (stereo not given) | inactive
14 | CNC(=O)ON=C(C)SC | inactive
15 | CCOC(=O)CC(SP(=O)(OC)OC)C(=O)OCC (stereo not given) | inactive
16 | COP(=O)(OC)SCn1c(=O)oc2cc(Cl)cnc21 | inactive
17 | Nc1nc(N)nc(NC2CC2)n1 | inactive
18 | COc1cc(OC)nc(Sc2cccc(Cl)c2C(=O)O)n1 | inactive
19 | S=C1NCCN1 | inactive
20 | CCOP(=S)(OCC)Oc1cc(C)nc(C(C)C)n1 | inactive

Row | Structure (SMILES) | outcome
21 | CCC(CC)Nc1c([N+](=O)[O-])cc(C)c(C)c1[N+](=O)[O-] | inactive
22 | Nc1c(Cl)cc([N+](=O)[O-])cc1Cl | inactive
23 | CCOP(=O)(NC(C)C)Oc1ccc(SC)c(C)c1 (stereo not given) | inactive
24 | CCCCN(CC)c1c([N+](=O)[O-])cc(C(F)(F)F)cc1[N+](=O)[O-] | inactive
25 | CCCOc1nn(C(=O)NS(=O)(=O)c2ccccc2C(=O)OC)c(=O)n1C | inactive
26 | CNC(=O)ON=C(SC)C(=O)N(C)C | inactive
27 | CCOP(=S)(Oc1cnc(C(C)(C)C)nc1)OC(C)C (stereo not given) | inactive
28 | CCCCOC(=O)c1ccccc1C(=O)O | inactive
29 | CSc1nc(NC(C)C)nc(NC(C)C)n1 | inactive
30 | CC(C)N(C(=O)SCC(Cl)=C(Cl)Cl)C(C)C | inactive
31 | CCOP(=O)(OCC)Oc1cc(C)nc(C(C)C)n1 | inactive
32 | C#CCC1=C(C)C(OC(=O)C2C(C=C(C)C)C2(C)C)CC1=O (stereo not given) | inactive
33 | CCc1cccc(CC)c1N(COC)C(=O)CCl | inactive
34 | CCOP(=S)(OCC)SCCSCC | inactive
35 | CCOP(=S)(OCC)OC(Cl)C(Cl)(Cl)Cl (stereo not given) | inactive
36 | COc1ccc(C(=CC(=O)N2CCOCC2)c2ccc(Cl)cc2)cc1OC | inactive
37 | CON=C(C(=O)OC)c1ccccc1CON=C(C)c1cccc(C(F)(F)F)c1 | inactive
38 | CSC1=N[C@@](C)(c2ccccc2)C(=O)N1Nc1ccccc1 | inactive
39 | CNC(=O)Oc1cccc2c1OC(C)(C)O2 | inactive
40 | COP(=O)(OC)C(O)C(Cl)(Cl)Cl (stereo not given) | inactive
